Activity calls are given as the source filed them. How the source made its calls: active means hit-call score of the fitted dose curve at least 0.9, where 1 is the maximum; inactive means score below 0.9.
Read-out: Signal transducer and activator of transcription 3 (Homo sapiens) (UniProt P40763)
Test: LTEA_HepaRG_STAT3: Life Technologies and Expression Analysis (LTEA) Assay for Signal transducer and activator of transcription (STAT3) using HepaRG (AID 2283529)
Conditions: mRNA level, 48 h; actives raise or lower the signal
Description: LTEA_HepaRG is a cell based, multiplexed-readout assay that uses HepaRG, a human liver cell line, with measurements taken at 48 hours after chemical dosing on a 96-well plate.LTEA_HepaRG_STAT3 is one of 102 assay component(s) measured in the LTEA HepaRG cell culture assay. It is a marker of Cell proliferation, survival, death.Data from the assay component LTEA_HepaRG_STAT3 was analyzed into 1 endpoint. This assay endpoint, LTEA_HepaRG_STAT3, was analyzed with bidirectional fitting relative to DMSO as the negative control and baseline of activity. Using a type of inducible reporter, measures of mRNA induction for gain or loss-of-signal activity can be used to understand regulation of transcription factor activity. To generalize the intended target to other relatable targets, this assay endpoint is annotated to the dna binding intended target family, where the subfamily is stat protein.
A total of 1060 chemcials from the ToxCast library were tested in eight-point concentration-response experiments. Cell culture and cytotoxicity assays were conducted at Thermo Fisher Scientific's Custom Services facility (Madison, WI). A single lot of human HepaRG cells (Thermo Fisher Scientific, Frederick, MD) was used for the cell culture experiments. 96-well format collagen type I coated plates of human HepaRG cells were prepared using established methods. Briefly, cryopreserved HepaRG cells were thawed, plated at a density of approximately 100,000 cells/well in HepaRG Thaw, Plate, and General Purpose media (HPRG770, Thermo Fisher Scientific), and incubated for 48 hours. 0.5% DMSO was selected as vehicle control to balance the requisite need of DMSO in HepaRG cultures to maintain differentiation (for example, baseline metabolism, proportions of hepatocytes vs. cholangiocytes), while enabling further hepatic receptor pathway activation (for example, PXR and CAR) in response to chemical exposure. 48 hours after plating, the culture medium was replaced with HepaRG Serum-Free Incudtion Media. Cells were exposed to each test chemical in duplicate and maintained in CO2 incubators for another 48 hours. Chemical plates were thawed to room temperature and 200x concentrations of treatment groups were prepared. 8-point conentration-reponse curves were made with the highest exposure at 100 uM, followed by half-log dilutions, all in 0.5% DMSO. Each test plate contained variouse controls, induction positive controls (1mM phenobarbital), cytotoxicity positive controls ([…] aflatoxin B1), vehicle controls (0.5% DMSO), and total lysis controls (0.5% DMSO). Cell morphology images were taken using an Essen IncuCyte FLR automated microscope, with six 96-well plates imaged in about 24 minutes. Images were captured and exported and JPEG files. Spent culture media was transfered to black-well plates for the LDH assay, and remaining media was sorted at -80 C for later use. Cells were treated with RLT buffer and frozen until shipped for gene expression analysis. Total RNA was isolated from the cell suspension in 75 uL of Buffer RLT (Qiagen, Germantown, MD 20874) by Quintiles/Expression Analysis (Durham, NC) using a custom isolation procedure. Total RNA from each plate well was transferred to a preamplification plate. Fluidigm's 96.96 Dynamic ArrayTM (Fluidigm, Amsterdam, the Netherlands) technology was used for gene expression analyses by quantitative reverse transcription polymerase chain reaction (qRT-PCR, performed by Quintiles/Expression Analysis, Durham, NC)89. Standard TaqManTM Assays (Applied Biosystems/ThermoFisher Scientific, Foster City, CA) were used to assess the expression of 93 genes selected based on their selectivity and sensitivity to important hepatic receptors known to be modulated by environmental chemicals; importance in human hepatocyte functionality; and hepatotoxicity. […]

Signal transducer and activator of transcription 3 (Homo sapiens), sequence (P40763 whole entry, looked up): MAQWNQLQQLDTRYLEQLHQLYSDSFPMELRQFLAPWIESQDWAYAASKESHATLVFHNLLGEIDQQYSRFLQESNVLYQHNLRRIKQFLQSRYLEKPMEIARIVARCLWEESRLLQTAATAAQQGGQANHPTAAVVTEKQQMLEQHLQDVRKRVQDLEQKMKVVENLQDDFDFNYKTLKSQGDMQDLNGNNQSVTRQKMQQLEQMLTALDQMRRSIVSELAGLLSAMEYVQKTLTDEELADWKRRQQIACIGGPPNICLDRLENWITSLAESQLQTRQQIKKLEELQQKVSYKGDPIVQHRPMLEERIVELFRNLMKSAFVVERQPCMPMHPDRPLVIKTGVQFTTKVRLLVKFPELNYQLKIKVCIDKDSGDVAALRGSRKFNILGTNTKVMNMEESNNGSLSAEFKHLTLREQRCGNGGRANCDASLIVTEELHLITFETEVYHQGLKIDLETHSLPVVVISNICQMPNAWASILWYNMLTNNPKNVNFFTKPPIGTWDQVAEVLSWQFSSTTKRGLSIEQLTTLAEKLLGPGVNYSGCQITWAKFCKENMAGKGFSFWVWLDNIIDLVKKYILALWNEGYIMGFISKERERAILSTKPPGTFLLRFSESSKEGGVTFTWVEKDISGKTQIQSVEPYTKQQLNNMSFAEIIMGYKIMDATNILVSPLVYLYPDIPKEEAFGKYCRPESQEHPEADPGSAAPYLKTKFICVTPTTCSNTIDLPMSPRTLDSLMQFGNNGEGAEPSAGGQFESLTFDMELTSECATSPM

Q: `C[C@]12CC[C@@H]3c4ccc(O)cc4CC[C@H]3[C@@H]1CCC2=O` was tested. Which outcome did it give?
A: The outcome was “inactive”.

Q: Which outcome does the source give for `O=C(OCCCCCCOC(=O)c1ccccc1)c1ccccc1` here?
A: Its outcome is “inactive”.

Q: `COc1ccc2cc(S(=O)(=O)N[C@H](CC(=O)N[C@H](Cc3ccc(CN4[C@H](C)CCC[C@@H]4C)cc3)C(=O)N(C)C(C)C)c3ccc4c(c3)OCO4)ccc2c1` was tested. Which AC50 did it give?
A: Its AC50 is 12.4 µM (active).

Q: For `O=C(Nc1ccc(Cl)cc1)Nc1ccc(Cl)c(Cl)c1`, which AC50 is on record?
A: The AC50 was 14.2 µM (active).

Q: Which outcome does the source give for `Cc1cn([C@H]2C[C@H](N=[N+]=[N-])[C@@H](CO)O2)c(=O)[nH]c1=O` here?
A: The outcome was “inactive”.

Q: With `COc1cccc([C@H](O)C2CCN(CCc3ccc(F)cc3)CC2)c1OC` as the compound, how does the outcome read?
A: The outcome was “inactive”.

Q: Which outcome does the source give for `CCN(Cc1cccc(S(=O)(=O)O)c1)c1ccc(C(=C2C=CC(=[N+](CC)Cc3cccc(S(=O)(=O)O)c3)C=C2)c2ccccc2S(=O)(=O)[O-])cc1` here?
A: Its outcome is “inactive”.

Q: For `CCN(CC)C(=O)c1cc(S(=O)(=O)Cc2ccccc2)c(N2CCC(c3ccccc3)CC2)cc1N(CC)CCN(C)C`, which outcome is on record?
A: Its outcome is “inactive”.

Q: With `CC(C)(c1cc(Br)c(O)c(Br)c1)c1cc(Br)c(O)c(Br)c1` as the compound, how does the outcome read?
A: Its outcome is “inactive”.

Q: With `COc1cc(C(=O)NC2CCN(C)CC2)ccc1Nc1ncc2c(n1)N(C1CCCC1)CC(F)(F)C(=O)N2C` as the compound, how does the AC50 read?
A: Its AC50 is 27.3 µM (active).

Q: Which outcome does the source give for `Cc1cccc2ccccc12` here?
A: The outcome was “inactive”.

Q: For `O=C(O)Cc1cc(I)c(Oc2ccc(O)c(I)c2)c(I)c1`, which outcome is on record?
A: Its outcome is “inactive”.

Q: `NC(=O)c1nc(-c2cccc(-c3cc(F)ccc3OCC(F)(F)C(F)(F)F)c2)n[nH]1` was tested. Which outcome did it give?
A: The outcome was “inactive”.

Q: `c1ccc2ccccc2c1` was tested. Which outcome did it give?
A: The outcome was “inactive”.

Q: With `O=CCCCC=O` as the compound, how does the outcome read?
A: Its outcome is “inactive”.

Q: With `Cc1occc1C(=O)Nc1ccc(C(=O)N2CCC(F)(F)/C(=C\C(=O)N3CCC(N4CCCCC4)CC3)c3ccccc32)cc1` as the compound, how does the outcome read?
A: Its outcome is “inactive”.

Q: `Oc1ccc2ccccc2c1` was tested. Which outcome did it give?
A: Its outcome is “inactive”.

Q: How did the outcome turn out when `Cc1cc(F)ccc1-c1cc(N2CC[C@@H](O)[C@H]2CO)ncc1N(C)C(=O)C(C)(C)c1cc(C(F)(F)F)cc(C(F)(F)F)c1` was run?
A: Its outcome is “inactive”.

Q: With `Cc1c2ccccc2c(C)c2c1ccc1ccccc12` as the compound, how does the outcome read?
A: The outcome was “inactive”.

Q: For `CC1(C)NC(=O)N(c2ccc([N+](=O)[O-])c(C(F)(F)F)c2)C1=O`, which outcome is on record?
A: Its outcome is “inactive”.

Q: With `OCCO` as the compound, how does the outcome read?
A: The outcome was “inactive”.

Q: `O=c1c(-c2ccc(O)cc2)coc2cc(O)cc(O)c12` was tested. Which outcome did it give?
A: Its outcome is “inactive”.

Q: `CC[C@@H]1C[C@H](N(Cc2cc(C(F)(F)F)cc(C(F)(F)F)c2)C(C)=O)c2cc(C(F)(F)F)ccc2N1C(=O)OC(C)C` was tested. Which outcome did it give?
A: Its outcome is “inactive”.

Q: `O=C1O[C@H]([C@@H](O)CO)C(O)=C1O` was tested. Which outcome did it give?
A: Its outcome is “inactive”.

Q: With `Cc1cc2c(cc1C(F)(F)F)N(C(=O)Nc1ccc(Oc3cccnc3C)nc1)CC2` as the compound, how does the outcome read?
A: The outcome was “inactive”.

Q: For `O=C(O)Cn1c(=O)n(Cc2ccc(Br)cc2F)c(=O)c2ccc(Cl)cc21`, which outcome is on record?
A: Its outcome is “inactive”.

Q: With `CC(C)(O)c1ccc(CNC(=O)c2cccnc2Oc2ccc3nonc3c2)cc1` as the compound, how does the outcome read?
A: Its outcome is “inactive”.

Q: For `CCCCCc1ccc(N)cc1`, which outcome is on record?
A: The outcome was “inactive”.

Q: How did the outcome turn out when `Cc1ncc(CO)c(CO)c1O` was run?
A: The outcome was “inactive”.

Q: Which AC50 does the source give for `CC(C)(C)c1csc(-c2cc3cc(OCc4ccccc4CC(=O)O)ccc3o2)n1` here?
A: The AC50 was 91 µM (active).

Q: `CCCCCCCCN(C)CCCCCCCC` was tested. Which outcome did it give?
A: The outcome was “inactive”.

Q: Which outcome does the source give for `Clc1ccccc1C(c1ccccc1)(c1ccccc1)n1ccnc1` here?
A: Its outcome is “inactive”.

Q: Which outcome does the source give for `O=c1ccc2ccccc2o1` here?
A: The outcome was “inactive”.

Q: With `CCCCCCCCCC(=O)O` as the compound, how does the outcome read?
A: Its outcome is “inactive”.

Q: How did the outcome turn out when `O=c1[nH]sc2ccccc12` was run?
A: The outcome was “inactive”.

Q: `NCc1cccc(C2CCN(C(=O)c3ccc(C#Cc4ccccc4F)o3)CC2)c1` was tested. Which outcome did it give?
A: Its outcome is “inactive”.

Q: `CC[C@H](NC(=O)c1cc(F)ccc1NS(=O)(=O)c1cccc2cccnc12)c1ccccc1` was tested. Which outcome did it give?
A: The outcome was “inactive”.

Q: Which AC50 does the source give for `CO[C@H]1/C=C/O[C@@]2(C)Oc3c(C)c(O)c4c(O)c(c(/C=N/N5CCN(C)CC5)c(O)c4c3C2=O)NC(=O)/C(C)=C\C=C\[C@H](C)[C@H](O)[C@@H](C)[C@@H](O)[C@@H](C)[C@H](OC(C)=O)[C@@H]1C` here?
A: The AC50 was 7.81 µM (active).

Q: With `CCCC(=O)OCCC(C)C` as the compound, how does the outcome read?
A: Its outcome is “inactive”.

Q: How did the AC50 turn out when `OC12N=C(c3ccccc3)SC1Cc1cc(Cl)ccc12` (stereo not given) was run?
A: Its AC50 is 0.925 µM (active).

— PubChem BioAssay (EPA / NIEHS)
